# Screening data from PubChem BioAssay.
# Hits are enriched below; roughly 27% of the tested compounds scored in any of these assays.
# CYP2C19 activ = activators of human cytochrome P450 2C19; P33261; recombinant CYP2C19, luciferin-H EGE luminescence; active compounds read high; 0 = fully inhibited enzyme, 1 = untreated enzyme; activation factor at 5 µM; 96,000 tested, under 10 active; AID 1025;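 active = activation factor of at least 2 at 5 µM in the primary screen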;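 note: 0 = wells with 2.5 mM tranylcypromine and 1 = vehicle-only wells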
# CYP2C9 inhib = human CYP2C9 inhibition; CYP2C9 Supersomes, luciferin-H conversion, luminescence; inhibition, % at 5 µM; actives 20% (n = 96,000);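 active = blocking of liver enzyme CYP2C9 beyond about 50% at 5 µM, limit read from the data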
# Target sequence (P11712 whole entry, looked up): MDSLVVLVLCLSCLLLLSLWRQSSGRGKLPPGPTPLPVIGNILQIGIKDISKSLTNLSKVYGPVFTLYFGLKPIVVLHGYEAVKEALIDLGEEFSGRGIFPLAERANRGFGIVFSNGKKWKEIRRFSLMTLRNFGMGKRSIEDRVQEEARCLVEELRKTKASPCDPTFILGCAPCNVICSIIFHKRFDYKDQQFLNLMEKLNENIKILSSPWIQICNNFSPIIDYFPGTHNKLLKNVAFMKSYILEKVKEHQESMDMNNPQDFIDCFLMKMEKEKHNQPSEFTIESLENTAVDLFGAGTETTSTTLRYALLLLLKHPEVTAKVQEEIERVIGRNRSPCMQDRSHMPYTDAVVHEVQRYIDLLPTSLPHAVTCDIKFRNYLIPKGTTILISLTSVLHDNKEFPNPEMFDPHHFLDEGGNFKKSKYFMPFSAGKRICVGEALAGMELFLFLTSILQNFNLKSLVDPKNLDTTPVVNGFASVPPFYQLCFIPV
# CYP2C9 act = CYP2C9 (human) activation; P11712; recombinant CYP2C9, luciferin-H conversion, luminescence; active compounds read high; factor 1 = untreated enzyme, 0 = blocked; activation factor at 5 µM; actives 1.4% (n = 96,000);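 active = activation factor of 2 or more for CYP2C9 at a 5 µM dose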;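 note: 0 = sulfaphenazole-blocked wells and 1 = vehicle-only wells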
# CYP2C19 inhib = blocks human cytochrome P450 2C19 | P33261 | CYP2C19 Supersomes, luciferin-H EGE luminescence, 30 min | inhibition, % at 5 µM | actives 21% (n = 96,000) | AID 778;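 active = CYP2C19 inhibition above a set limit at 5 µM in the primary screen, cut at about 50% in these data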;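 note: plate controls were negative control wells for no effect and 2.5 mM tranylcypromine positive control for full effect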
# Cav32 inh = inhibitors of human Cav3.2 T-type calcium channel | O95180 | Cav3.2-expressing cells, Fluo-4 calcium fluorescence FDSS; active compounds read low | B-score at 10 µM | actives 4% (n = 100,000);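 active = single-dose well whose peak fluorescence ratio is a statistical outlier from its plate by either plate-standardised score or position-corrected B-score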
# Numbers without * were called inactive; / = not tested or not shown.
SMILES,CYP2C19 activ,CYP2C9 inhib,CYP2C9 act,CYP2C19 inhib,Cav32 inh
CCn1c(-c2ccc(-c3ccccc3)cc2)c[nH]c1=S,0.2,19,0.8,81*,-0.18
c1ccc(-c2ccccc2-c2nc(-c3cccnc3)no2)cc1,0.3,96*,0,73*,-5*
O=C(NCc1cccc(Br)c1)C1CC(c2ccccc2[N+](=O)[O-])=NO1 (stereo unspecified),/,/,/,/,-0.033
Cc1[nH]c2ccccc2c1C1(O)C(=O)N(Cc2ccc3c(c2)OCO3)c2ccccc21 (stereo unspecified),0.2,73*,0.3,83*,/
O=C(c1ccc(NS(=O)(=O)c2ccccc2)cc1)N1CCCC1,0.2,93*,0.1,76*,-0.34
O=c1cc2c(nn1Cc1ccc(Cl)cc1)-c1ccccc1CC2,0,97*,0,97*,-2.1
CC(c1nc2ccccc2c(=O)[nH]1)N1CCN(C)CC1 (stereo unspecified),1.1,-34,1.3,-6,-0.59
Cc1nnc2sc(-c3cccc4ccccc34)nn12,0.9,-1,1,6,/
O=C(NCc1ccco1)c1sc2cc(Cl)ccc2c1Cl,/,/,/,/,-0.24
CC(C)C(=O)NCCc1nc(-c2ccccc2)no1,/,/,/,/,0.76
CCc1nc(SCc2cc(Cl)ccc2OC)n[nH]1,0.1,52*,0.5,94*,-0.37
CCCCS/C(=C(/C#N)C(N)=O)c1cc2c([nH]1)CCCC2,0.7,35,0.6,34,-1.3
CCOc1ccccc1CNC(=O)c1cc2oc3ccccc3c2n1CC,0.3,-11,1.1,66*,-5*
CCCC(=O)N1CCN(c2nc(CC(C)C)c3c(c2C#N)CCC3)CC1,0.1,89*,0.1,89*,-5.5*
CC(C)Oc1ccc(C(=O)NC2(C(F)(F)F)N=C3SCCN3C2=O)cc1 (stereo unspecified),1.2,14,0.9,-17,-0.33
Cc1nc([N+](=O)[O-])c(Br)n1CC(=O)c1ccc(Br)cc1,0.8,54*,0.5,18,0.86
O=C(CSc1ncccc1C(=O)O)NCCC1=CCCCC1,1,6,0.9,0,-0.004
CC(O)c1c(OCc2ccccc2)ncnc1OCc1ccccc1 (stereo unspecified),0.6,33,0.7,39,-5.1*
COc1ccccc1CN(Cc1nc2ccccc2c(=O)[nH]1)C(=O)Nc1cccc(C)c1,0.3,57*,0.4,67*,-2.8
C=CCNC(=O)c1ccc(OC)cc1OC,0.8,-8,1.1,15,1
O[C@@H]1C2CCCC1[C@]1(O)CCCCC1C2 (stereo partly specified),0.9,62*,0.4,11,/
CCOC(=O)CC1ON(C)C(=O)N1c1ccc([N+](=O)[O-])cc1 (stereo unspecified),0,20,0.8,98*,-1.6
COc1cc(/C=C2/N=C(C3CCCCC3)OC2=O)cc(OC)c1OC,1,62*,0.4,5,0.56
Cc1ccc2nsnc2c1N(S(C)(=O)=O)S(C)(=O)=O,0.4,21,0.8,63*,/
Cc1ccccc1CN1CCN(CC(=O)NCc2ccccc2)C1=O,0.9,30,0.7,12,0.79
SMILES,CYP2C19 activ,CYP2C9 inhib,CYP2C9 act,CYP2C19 inhib,Cav32 inh
O=C(NCCCn1ccnc1)Nc1ccc(Cl)c(Cl)c1,0.2,100*,0,76*,0.96
O=C(Cc1cccs1)N(Cc1ccco1)C1(C(=O)NC2CCCCC2)CCCCC1,0.9,13,0.9,13,-7.1*
COC(=O)c1ccc(NCCc2csc(-c3ccc(C)cc3)n2)c([N+](=O)[O-])c1,0.5,60*,0.4,52*,-2.6
COCCCn1c(=NC(=O)c2ccncc2)c(C#N)cc2c(=O)n3cccc(C)c3nc21,0.3,81*,0.2,70*,-2.5
CCn1nc(C)c(/C=N/NC(=O)c2ccc3c(c2)c(C)c(C)n3Cc2ccccc2)c1C,0.1,89*,0.1,86*,-6.2*
CC(N=Cc1ccccc1O)c1ccccc1 (stereo unspecified),0.9,0,1,5,0.42
CCOc1ccccc1C(=O)N1CCCCC1C (stereo unspecified),0.3,58*,0.4,69*,/
COc1cccc2c1N1C(=O)c3c(C(=O)O)cccc3C1CC2(C)C (stereo unspecified),1,70*,0.3,-2,0.033
N#Cc1nc(-c2cccs2)oc1N1CCN(c2ccccc2)CC1,0.6,39,0.6,41,-1.6
CCC(C)NC(=O)C1CCN(S(=O)(=O)N2CCCC2)CC1 (stereo unspecified),1.1,0,1,-5,0.85
COC(=O)[C@@H]1C[C@H]2CC[C@H](O)C[C@H]2N1Cc1ccccc1OS(=O)(=O)c1ccc(C)cc1,/,/,/,/,0.99
COC(=O)c1ccc(CSc2nc(C)nc3c2c(=O)n(C)c(=O)n3C)o1,/,/,/,/,0.91
O=S(=O)(NC1CC1)c1ccc(S(=O)(=O)N2CCCC3(CCCCC3)C2)cc1,0.7,49,0.5,26,-0.75
O=C(NCCNC(=O)c1cc(OCC(F)(F)F)ccc1OCC(F)(F)F)Nc1ccc(Cl)cc1,0.9,21,0.8,9,-4.1*
COc1ccc(C2C(C#N)=C(N)Oc3cc(C)n(CCN4CCOCC4)c(=O)c32)cc1OC (stereo unspecified),0.9,14,0.9,10,0.4
O=C(Cn1c(=O)c2c(ncn2C2CCCC2)n(Cc2ccccc2)c1=O)N1CCc2ccccc21,0.9,13,0.9,11,-4.4*
O=C(CSc1nnc(-c2ccco2)n1Cc1ccccc1)OC1CCCCC1,0.8,-6,1.1,21,-6.2*
COc1ccc(OC)c(C(=O)c2ccccc2)c1,/,/,/,/,-0.37
COc1ccc(-c2cn3ccc4ccccc4c3n2)cc1,/,/,/,/,0.12
O=C(O)c1ccc(Cl)c(S(=O)(=O)N2CCCCCC2)c1,1,15,0.8,0,0.63
COC(=O)c1cc(OC)c(OC)cc1NC(=S)N1CCN(c2ccccc2)CC1,0,54*,0.5,100*,0.087
COc1ccccc1CNC(=O)C1CCN(S(=O)(=O)N2CCCCC2)CC1,0.8,-116,2.2*,19,0.9
CCOC(=O)c1c(-c2ccc(OC)cc2)csc1NC(=O)CNCc1ccco1,0.5,70*,0.3,53*,-1.5
COc1cc(NC(=O)c2ccc(Br)o2)c(C(=O)O)cc1OC,1.1,-6,1.1,-15,0.74
N#C/C(=C\c1cccc2ccccc12)c1nn(-c2ccccc2)c(N)c1C#N,/,/,/,/,0.43
CN1C(=O)C(O)(CC(=O)c2ccccc2O)c2cc(Br)ccc21 (stereo unspecified),0,92*,0.1,97*,-0.25
O=c1c2cnn(-c3ccccc3)c2ncn1Cc1ccccc1,/,/,/,/,-0.21
O=C(C1CC1)N1CCc2cc(Br)cc(S(=O)(=O)NC3CCCCC3)c21,0.9,-4,1,6,-0.78
CCn1c2ccccc2c2nnc(SCC(=O)Nc3cc(C)on3)nc21,0.9,7,0.9,12,0.39
